From PubChem BioAssay (NCI)
This is part of a sample that, as a whole, favours compounds with a hit. Of some 83,000 tested, about 20% had one in any assay.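 Cells were grown in 96-well plates and exposed to the test compound at a single concentration for 48 hours; results are reported as percent growth, with values below 10 considered active.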 Unmarked numbers belong to inactive results. The source made the active and inactive calls.

Assays:
Assay in all cases: NCI-60 one-dose screen, 48 h (100 = growth as untreated, 0 = no growth, -100 = all killed)
Details in all cases: 10 µM unless noted
HCT-15 colon = test system: HCT-15 colon
HT29 colon = test system: HT29 colon
SNB-75 CNS = test system: SNB-75 CNS
SNB-19 CNS = test system: SNB-19 CNS
U251 CNS = test system: U251 CNS
PC-3 prostate = test system: PC-3 prostate
SK-MEL-5 melanoma = test system: SK-MEL-5 melanoma
UACC-62 melanoma = test system: UACC-62 melanoma
LOX IMVI melanoma = test system: LOX IMVI melanoma
SK-MEL-28 melanoma = test system: SK-MEL-28 melanoma

| SMILES | growth (HCT-15 colon) | growth (HT29 colon) | growth (SNB-75 CNS) | growth (SNB-19 CNS) | growth (U251 CNS) | growth (PC-3 prostate) | growth (SK-MEL-5 melanoma) | growth (UACC-62 melanoma) | growth (LOX IMVI melanoma) | growth (SK-MEL-28 melanoma) |
| --- | --- | --- | --- | --- | --- | --- | --- | --- | --- | --- |
| COc1ccc(/C=N/Nc2nc(N/N=C/c3ccc(OC)cc3O)nc(N3CCOCC3)n2)c(O)c1 | 3.39% (active) | 56.4% | 74.4% | 69.4% | 45.6% | 35.8% | 40.6% | 69.3% | 45.4% | 37.4% |
| COCCOc1ccc(-c2csc(NC(C)=O)n2)cc1NS(=O)(=O)c1cccc2c(N(C)C)cccc12 | 94.5% | 89.3% | 94.2% | 71% | 99.5% | 68.5% | 78.8% | 60.8% | 98.4% | 83.1% |
| Clc1ccccc1/C=C/c1nn2c(-c3ccncc3)nnc2s1 | 96.4% | 111% | 105% | 99.6% | 106% | 97.2% | 99.3% | 94.3% | 98.1% | 103% |
| Cc1ccc(-c2cc3nc(C(Cl)Cl)nc(-c4ccccc4)n3n2)cc1 | 75.6% | 74.9% | 99.3% | 74.1% | 66.8% | 79.3% | 92.2% | 91.9% | 109% | 101% |
| Cc1ccc(-c2cc(-c3ccc(N(C)C)cc3)n3c(n2)nc2ccccc23)cc1 | 56.6% | 65.8% | 94% | 50.2% | 56.7% | 47.8% | -37.6% (active) | 35% | 83.5% | 52.9% |
| COCCC[C@H]1O[C@@](O)([C@H](C)[C@@H]2CC(OC)C(O)/C=C(C)/C=C(C)/C=C(\C)C(OC3O[C@@H](C)[C@H](O)C(O)[C@@H]3O)C(C)/C=C(C)/C=C(OC)/C=C(\C)C(=O)O2)C(OC)C(O)[C@]1(C)O[C@H]1C[C@@H](O)[C@H](O[C@H]2C[C@](C)(O)[C@H](O)C(C)O2)C(C)O1 (stereo not given in full) | 57.5% | 67% | 35.3% | 38.8% | 47% | 27.8% | 7.32% (active) | 58.4% | 76.4% | 84.2% |
| O=C(NCCNc1cc(-c2cn(-c3ccccc3)nc2-c2cccc(O)c2)ccn1)Nc1ccc(Cl)c(C(F)(F)F)c1 | 2.46% (active) | 34.8% | 42.8% | 46.8% | 42.8% | 42.2% | 65.9% | 77% | 0.724% (active) | 42.1% |
| COc1cc(-c2noc(C[C@@H](NC(=O)OCc3ccccc3)C(C)C)n2)cc(OC)c1OC | 97.4% | 104% | 76.3% | 89.6% | 98.4% | 97% | 99.3% | 88.4% | 101% | 100% |
| C=CCn1c(SCC(=O)Nc2cccc(C(=O)/C=C/c3ccccc3)c2)nc2ccccc2c1=O | 57.9% | 14.7% | 82.1% | 77.1% | 46.7% | 77.4% | 98.6% | 86.3% | 24.4% | 95.4% |
| Cn1cc(-c2nnc(N)nc2-c2cn(C)c3ccc(F)cc23)c2cc(F)ccc21 | 91.8% | 63.3% | 64.4% | 91% | 83.2% | 95.2% | 91% | 94.6% | 98.4% | 103% |
| CS(=O)(=O)c1ccc2c(c1)c1c(n2Cc2ccc(Cl)cc2)CCCC1 | 54.9% | 75.5% | 75.4% | 72.3% | 68.1% | 51.9% | 82.4% | 43.2% | 81.5% | 87.2% |
| CCn1c2ccc(/C=N/OCCCN(C)C)cc2c2cc(/C=N/OCCCN(C)C)ccc21 | -13% (active) | -58.8% (active) | 82.8% | 59.3% | -30.9% (active) | 32.4% | -95.6% (active) | 10.6% | -91.8% (active) | -33.8% (active) |
| C#C[C@]1(O)CC[C@H]2[C@@H]3CC=C4c5sc(-c6cccc(F)c6)nc5CC[C@]4(C)[C@H]3CC[C@@]21C | 53.5% | 78.4% | 70% | 87.3% | 75% | 68.7% | 96.4% | 74.9% | 80.8% | 81.1% |
| N#C/C(=C\c1ccc(Cl)cc1Cl)C(N)=O | 87.7% | 106% | 90.2% | 97.6% | 95.5% | 92.5% | 101% | 96.8% | 97.3% | 112% |
| CCOc1c(C#N)c(Nc2ccc(S(N)(=O)=O)cc2)c(C#N)c2nnc(C)n12 | 105% | 107% | 91% | 101% | 108% | 85.4% | 97.8% | 91.8% | 95.6% | 110% |
| COc1ccc(/C=C/C(=O)c2nnn(-c3ccc(C(=O)O)cc3)c2C)cc1OC | 89.6% | 102% | 99.1% | 96.3% | 93.8% | 97.7% | 103% | 90.3% | 76.2% | 107% |
| O=S(=O)(Nc1ccc(-c2nc(-c3cccc(O)c3)c(-c3ccnc(Br)c3)[nH]2)cc1)c1ccccc1 | 13.3% | 31.8% | 5.4% (active) | 30.2% | 30.3% | 9.21% (active) | -26.4% (active) | 16.4% | -25% (active) | 33.1% |
| CC1(COc2ccc3ncc(C#Cc4cncc(C(=O)Nc5cc(C(C)(C)C)on5)c4)n3n2)COC1 | 26% | 101% | 12.8% | 60.9% | 29% | 43.4% | 7.95% (active) | 29.6% | 11% | 51.4% |
| CN1CCN(c2nc(-c3cnc4ccccc4n3)cc3ccccc23)CC1 | 7.27% (active) | 21.3% | 72.7% | 81.1% | 68% | 70.8% | 66.4% | -7.14% (active) | 20% | 30.9% |
| CCc1ccc(NC(=O)N[C@@H](Cc2cccc(C)c2)C(=O)N[C@@H]2C(=O)N3CCC[C@H]3C(=O)N3CCCC[C@H]3C(=O)N[C@@H](CO)C(=O)N3C[C@H](C)C[C@H]3C(=O)O[C@H]2C)c(F)c1 | 15.5% | 33.5% | 20.4% | 28.3% | 31.7% | 17.8% | -29.3% (active) | 25.9% | 32.8% | 38.1% |
| CCN1CCN(c2cc(C(=O)Nc3nc4ccc(Oc5ccnc(C(=O)NC)c5)cc4s3)cc(C(F)(F)F)c2)CC1 | 26.9% | 18.5% | 88.7% | 111% | 76.8% | 55.6% | 63.6% | 90.7% | 34.6% | 76.8% |
| C=CCn1c(SCC(=O)Nc2cccc(C(=O)/C=C/c3ccc(Cl)cc3)c2)nc2ccccc2c1=O | 81.5% | 84.8% | 72.2% | 86.9% | 90.7% | 89% | 99.1% | 72.2% | 77.9% | 93.3% |
| C/C(Cc1ccc(Cl)cc1)=C(/c1ccccc1)c1ccc(OCCN)cc1 | 101% | 102% | 98.2% | 92.9% | 100% | 99% | 99.1% | 91.7% | 98% | 96% |
| NS(=O)(=O)c1ccc(Nc2nc(N/N=C/c3ccc(C(F)(F)F)cc3)nc(Nc3ccccc3)n2)cc1 | 31.3% | 11.4% | 42% | 33.8% | 18.6% | 14.4% | 34.5% | 14.9% | 9.92% (active) | 27.2% |
| O=C(CN1CCN(c2cc(=O)n(-c3ccccc3)c3ccccc23)CC1)Nc1ccc([N+](=O)[O-])cc1 | 95.1% | 105% | 88% | 87.1% | 93.9% | 84.7% | 74.1% | 63.4% | 89.3% | 101% |
